Screening data as filed in PubChem.
MARV entry inh: inhibitors of Marburg virus binding or cell entry; Marburg virus pseudotyped entry inhibition, cell reporter; Potency, µM (doses to about 37.8 µM), inactives show top-dose activity change, negative = inhibition, hits mostly inhibitors; actives 1.8% (n = 300,000); AID 540276; calls by dose curve; tested in HEK293 cells; note: potency is the fitted concentration of half-maximal effect; % is set by controls: 0 for no effect and ±100 for the full control effect
VACV Venus inh: inhibitors of vaccinia virus (Venus reporter); actives 0.46% (n = 330,000); Potency, µM (series often up to 36.5 µM), for the others: at the top dose activity change, negative = inhibition, usual class: inhibitors; Vaccinia virus Venus reporter expression, fluorescence; calls by dose curve; tested in A549 cells; note: potency is the fitted concentration of half-maximal effect; % is set by controls: 0 for no effect and ±100 for the full control effect; nearly all actives have a fitted effect of over 30% in size
Vaccinia mCherry: inhibitors of vaccinia virus infection (mCherry reporter signal) | actives 0.63% (n = 310,000) | Vaccinia virus mCherry reporter infection, fluorescence | Potency, µM (top dose mostly 36.5 µM), without a hit: top-dose activity change, negative = inhibition, hits mostly inhibitors; calls by dose curve; tested in A549 cells; note: potency is the fitted concentration of half-maximal effect; % is set by controls: 0 for no effect and ±100 for the full control effect; nearly all actives have a fitted effect of over 35% in size
Cycloheximide cs: counter-screen hit for Shiga toxin inhibitors, cycloheximide; cell reporter, cycloheximide protein synthesis inhibition counterscreen; max response, %; actives 12% (n = 300,000); in the data active = max response mostly above about 13%, no sharp cut-off; inactive = mostly below about 14%; note: read at 38.3 µM for the half of the compounds with a filed dose; 0% is about no effect
LASV entry inh: inhibitors of Lassa virus binding or cell entry. Lassa virus pseudotype entry inhibition, cell reporter. Potency, µM (titrated, usually from 37.9 µM), for inactives: at the top dose activity change, negative = inhibition, most hits filed as inhibitors. actives 1.2% (n = 300,000); calls by dose curve; tested in HEK293 cells; note: potency is the fitted concentration of half-maximal effect; % is set by controls: 0 for no effect and ±100 for the full control effect; nearly all actives have a fitted effect of over 50% in size
Shiga toxin inh: Shiga toxin inhibition; actives 9.2% (n = 290,000); Vero cells, Shiga toxin protein synthesis inhibition reporter; inhibition, % at 38.7 µM; in the data active = inhibition mostly above about 28%, no sharp cut-off; inactive = mostly below about 43%; note: 0% is about no effect
The depositor's hits bear a star; i = inactive; ? = inconclusive; . = not tested or not shown; [ ] = dose if it differs, or a comment. The full list was thinned out, with hits kept by preference.

SMILES	MARV entry inh	VACV Venus inh	Vaccinia mCherry	Cycloheximide cs	LASV entry inh	Shiga toxin inh
CCCOP(=O)(O)c1c([N+](=O)[O-])cc(C(F)(F)F)cc1[N+](=O)[O-] (tested in a mixture with another compound)	9%	-10%	-13%	14*	30%	42
COc1ccc(-c2cc(C(=O)N/N=C/c3ccc(OC)c(COCC(F)(F)C(F)F)c3)c3ccccc3n2)c(OC)c1	?	-9%	-14%	4	-4%	-4
Cc1ccc(-c2nnc(SCC(=O)N3CCCC3)o2)cc1	11%	-6%	.	17*	?	56
Cc1ccc(C(=O)c2cn(Cc3ccc(F)cc3)c3nc(C)ccc3c2=O)cc1	?	-15%	-9%	.	4%[46.1 µM]	.
CCNC(=S)Nc1cccc([N+](=O)[O-])c1	-10%	.	.	-3	7%	-1
O=[N+]([O-])c1cccc(NC(=S)Nc2nc(-c3ccccc3Cl)cs2)c1	?	?	?	33*	?	75*
COc1ccc(NC(C)=O)cc1S(=O)(=O)Nc1ccc2c(c1)OCCO2	3%[46.1 µM]	-8%	-4%	24*	-13%	17
Cc1cc2nc(-c3ccc(NC(=O)C(C)C)cc3)oc2cc1C	?	0%	-11%	54*	-26%	80*
CCN1C(=O)/C(=C\N2CCCCCC2)SC1=S	1%	-12%	-20%[1.46 µM]	15*	?	23
CC1CCCN(C2=C(NS(=O)(=O)c3ccc(Cl)cc3)C(=O)c3ccccc3C2=O)C1 (configuration not stated)	?	-19%	?	22*	?	40*
O=C(O)CC(NNC(=O)c1ccccc1)C(=O)Nc1ccc([N+](=O)[O-])cc1 (configuration not stated)	.	.	.	37*	.	67*
CCSc1nnc(NC(=O)C2CCCCC2)s1	?	-4%	-15%	25*	?	62*
COc1ccc2oc3ccc(OC)cc3c(=O)c2c1	?	.	.	22*	-18%	156
O=c1c2ccccc2nnn1CSc1ccc2c(c1)OCCO2	11%	.	.	52*	?	26*
CC(=O)c1cc2c(cc1NC(=O)c1ccc(Cl)cc1)OCCO2	3%	-8%	-1%	-2	17%	.
Cc1nn(-c2ccccc2)c(C)c1/C=N/NC(=O)CSc1nnc(SCc2ccc(Cl)cc2)s1	?	?	?	41*	9.2µM*	26
COc1cc(SC)ccc1C(=O)N1CCN(c2ccccc2OC)CC1	?	-17%	-2%	-6	?	9
CC(=O)N1CCc2cc(Br)cc(S(=O)(=O)N3CCN(c4cccc(C(F)(F)F)c4)CC3)c21	12%[46.1 µM]	-3%	-9%	.	?	.
CC1(C)CC(N2CCCC2)=CC(=[N+]2CCCCCC2)C1	1.5µM*	.	.	4	?	-5
CCOc1ccc(OCC)c(NC(=O)C2CCN(S(=O)(=O)c3cnc[nH]3)CC2)c1	-3%[46.1 µM]	8%	-3%	1	-3%	-8
Cc1cccc(OCc2cc(-c3ccccc3)no2)c1C	.	.	.	48*	.	86*
CCCCCN1C=CC(=C2C(=O)c3ccccc3C2=O)C=C1	.	-11%	i	-15	.	-33
COC(=O)NCC=Cc1nc(CCCO)co1	-24%[14.2 µM]	.	.	.	.	.
O=c1ccc2cc(S(=O)(=O)Nc3ccc(OC(F)(F)F)cc3)ccc2[nH]1	.	-10%	-4%	.	-9%[46.1 µM]	.
COc1ccccc1NC(=O)CC1SC(=N)N(c2ccccc2)C1=O (configuration not stated)	-9%[46.1 µM]	-22%	?	-5	?	-4
SMILES	MARV entry inh	VACV Venus inh	Vaccinia mCherry	Cycloheximide cs	LASV entry inh	Shiga toxin inh
CCN(CC)C(=O)Oc1ccc2c(=O)c(-c3ccc(OC)cc3)c(C)oc2c1	-26%	-29%	-12%	18	-16%[14.3 µM]	10
N#CC1=C(SCC(=O)c2ccccc2)NC2=C(C(=O)CCC2)C1c1ccco1 (configuration not stated)	?	?	?	66*	?	72*
CCCN(C(=O)COc1cc(=O)n(CC)c2ccccc12)c1ccc(C(C)C)cc1	-18%[46.1 µM]	2%	-16%	.	-24%[46.1 µM]	.
COc1ccc(C(=O)NC2=Nc3ccccc3N=C(C)C2c2ccccc2)cc1 (configuration not stated)	-6%[46.1 µM]	-5%[7.34 µM]	-2%[7.34 µM]	44*	?	190*
COc1ccc(CCn2nc(C)c([N+](=O)[O-])c2C)cc1	-3%[46.1 µM]	-6%	i	30*	-16%[46.1 µM]	83*
Cc1cc(C)c(S(=O)(=O)NCc2ccccn2)c(C)c1	10%[46.1 µM]	-7%	i	1	0%[46.1 µM]	2
Cc1cccn2cc(CSc3nnc(Nc4ccc(C(C)C)cc4)s3)nc12	.	.	.	0	.	5
O=C(Nc1ccc(O)cc1)c1cc2ccccc2c(=O)s1	?	-1%	-9%	56*	-2%	113*
CC1CCOC(c2coc3ccccc3c2=O)O1 (configuration not stated)	?	-10%	i	59*	?	54*
O=C(COC(=O)c1ccccc1SCC(=O)N1CCCC1)Nc1ccccc1	17%[46.1 µM]	-6%	-12%	17*	?	43
Cc1ccccc1NC(=O)CSc1ccncc1	?	-1%	-20%	14*	0%	26
COc1cc(-c2nnn(CC(=O)NC3CCS(=O)(=O)C3)n2)ccc1OCc1ccccc1 (configuration not stated)	-1%	-27%	-12%	17*	4%	44*
CC(C)CN(CC(C)C)c1nc(-c2ccc(Cl)cc2)nc2ccccc12	8%[46.1 µM]	?	?	.	12%[46.1 µM]	.
O=C(N/N=C/c1cn(-c2ccccc2)nc1-c1ccc(F)cc1)c1ccc2c(c1)OCO2	?	-14%	.	18*	-18%	79*
COC(=O)C1CCN(c2nc(CN(C)C3CCOC3)nc3cc(OC)c(OC)cc23)CC1 (configuration not stated)	.	13%	3%	.	.	.
Cc1ccc(SCC(c2ccccc2)N2CCN(CC(C)C)CCC2=O)cc1 (configuration not stated)	.	.	.	42*	.	89*
Cc1c(NC(=O)Nc2ccc3c(c2)OCO3)c(=O)n(-c2ccccc2)n1C	13%	-7%	-13%	0	?	-10
COc1ccc(C(=O)Nc2ccccc2C(=O)N/N=C/c2cccc3ccccc23)cc1	?	.	.	31*	?	119*
c1coc(-c2nc3ccccc3s2)c1	?	-6%	-13%	.	19%[46.1 µM]	.
Cc1ccccc1-c1nnc(SCc2ccc(F)cc2)o1	10%	.	.	30*	?	45*
Cn1c(=O)c2c(SCC(=O)N3CCCc4ccccc43)nc(CC(C)(C)C)nc2n(C)c1=O	.	11µM*	?	-3	.	16
CNC(=O)c1ccc2nc(CCc3ccccc3)oc2c1	.	-10%	-2%	.	27%[46.1 µM]	.
CCCc1cc(=O)oc2cc(C)cc(OCC(=O)N3CCC(C(=O)O)CC3)c12	.	-4%	-1%	-2	.	-7
CC(=O)/C=C/c1ccc2c(c1)S(=O)(=O)N(C1CCCC1)[C@H]2CC(C)=O	.	-8%	-6%	.	.	.
